According to PubChem BioAssay AID720617 (Broad Institute, 2013):
Results filed as inconclusive are left out. Calls of active or inactive are those of the source.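 How the source made its calls: active means active at all three treatment times, each with half-maximal potency within twice the top valid dose, signal falling; inconclusive means treatment times disagree on the call; inactive means inactive at all three times, including opposite responses.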

Assay: CCRF-CEM leukemia cell cytotoxicity, late-stage follow-up, mechanism study for HRAS target identification, Alamar Blue fluorescence, several timepoints, dry powder (AID 720617)
Conditions: activity change: measured here: 8 h treatment viability, at 35 µM, stronger effect = lower value

Compound | activity change | outcome
Cc1onc(C(=O)N2CCN(C(c3ccncc3)c3ccncc3)CC2)c1[N+](=O)[O-] | -0.515% | inactive
CCC(=O)N(c1ccc(OC)c(Cl)c1)C(C(=O)NCCc1ccccc1)c1cccs1 (centres undefined) | 6.85% | inactive
